We go through 60 compounds from PubChem BioAssay (Tox21).

Experiment [1] concerns the target Acetylcholinesterase (Homo sapiens) (UniProt P22303). Briefly: Acetylcholinesterase (AChE) small molecule antagonists: colormetric cell-based qHTS assay (AID 1347395). Further: nearly all actives have a fitted effect of over 30% in size. Further: potency means the concentration at half of the fitted maximal effect. Put shortly:
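Cells (SH-SY5Y, 2,000 per well) are seeded and left overnight at 37 C. Compound is added for 30 min, then DTNB and acetylthiocholine for a further 90 min at 37 C before absorbance-based thiocholine detection.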

Experiment [2] shares this target. The experiment is described as follows: Acetylcholinesterase (AChE) small molecule antagonists: enzyme-based qHTS assay (AID 1347397). Further: nearly all actives have a fitted effect of over 55% in size. Further: potency means the concentration at half of the fitted maximal effect. Conditions: Potency: AChE enzyme activity inhibition; outcome: AChE enzyme activity inhibition. In a few lines:
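Recombinant human AChE, dispensed at 50 mU/mL, was preincubated with Tox21 10K compounds or DMSO vehicle for 30 min at room temperature. DTNB plus acetylthiocholine was then added, and thiocholine was measured colorimetrically after a further 10 min.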

Experiment [3] has the same target. Briefly: Acetylcholinesterase (AChE) small molecule antagonists: fluorescence cell-based qHTS assay (AID 1347398). Further: nearly all actives have a fitted effect of over 50% in size. Further: potency means the concentration at half of the fitted maximal effect. Conditions: Potency: AChE activity; outcome: AChE activity. In a few lines: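 Human SH-SY5Y cells were plated overnight at 37 C, exposed to compound for 30 min at 37 C, 5% CO2, then given acetylthiocholine plus Thiolite Green for 40 min at room temperature; thiocholine fluorescence (Ex/Em 490/520 nm) reports endogenous AChE activity.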

Experiment [4] shares this target. The experiment is described as follows: Acetylcholinesterase (AChE) small molecule antagonists: enzyme-based qHTS assay with human liver microsomes (AID 1347399). Further: nearly all actives have a fitted effect of over 60% in size. Conditions: Potency: qHTS inhibition; outcome: qHTS inhibition. Put shortly: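 Recombinant human AChE (50 mU/mL in the enzyme mix) and human liver microsomes (0.25 mg/mL final) were preincubated with compound and NADPH (0.25 mg/mL final) for 30 min at 37 C. Acetylthiocholine/DTNB was then added; thiocholine was read colorimetrically after 10 min at room temperature.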

Values without a mark were called inactive. Records with an inconclusive call do not appear. Active and inactive are the calls of the source. The call rests on the fitted dose curve.
On the % scale 0 is the no-effect control and ±100 the full control effect.

Chain of Acetylcholinesterase (Homo sapiens) (P22303 whole entry, looked up): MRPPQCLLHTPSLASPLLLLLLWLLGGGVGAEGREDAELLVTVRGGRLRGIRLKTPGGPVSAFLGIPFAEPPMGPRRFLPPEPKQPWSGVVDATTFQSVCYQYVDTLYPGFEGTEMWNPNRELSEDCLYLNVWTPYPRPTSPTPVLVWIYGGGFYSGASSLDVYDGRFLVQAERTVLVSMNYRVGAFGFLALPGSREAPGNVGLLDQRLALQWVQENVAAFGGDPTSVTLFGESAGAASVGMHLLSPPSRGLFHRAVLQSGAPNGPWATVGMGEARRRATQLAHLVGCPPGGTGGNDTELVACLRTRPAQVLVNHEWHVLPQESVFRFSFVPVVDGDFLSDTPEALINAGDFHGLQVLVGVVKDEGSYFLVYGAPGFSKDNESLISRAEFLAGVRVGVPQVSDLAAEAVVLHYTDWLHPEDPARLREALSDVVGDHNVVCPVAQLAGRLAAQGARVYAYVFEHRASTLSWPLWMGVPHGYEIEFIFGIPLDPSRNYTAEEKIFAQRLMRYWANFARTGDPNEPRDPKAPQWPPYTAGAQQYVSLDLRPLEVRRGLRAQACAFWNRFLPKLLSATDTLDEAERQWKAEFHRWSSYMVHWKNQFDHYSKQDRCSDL

For `COc1ccc(OC)c(NC(=O)CC(C)=O)c1`, the Potency entry in experiment [1], in experiment [2], in experiment [3] and in experiment [4] was “inactive” throughout.

Take `C=C(C)C(=O)OCC(C)O` (stereo not given): the Potency entry in experiment [1], in experiment [2], in experiment [3] and in experiment [4] was “inactive” in each case.

`CC(=O)Nc1ccn(C2COC(COC(=O)c3ccccc3)O2)c(=O)n1` (stereo not given): the Potency entry in experiment [1], in experiment [2], in experiment [3] and in experiment [4] was “inactive” in each case.

Regarding `CCCCOCCOCCOC(=O)CCCCC(=O)OCCOCCOCCCC`, the Potency result in experiment [1], in experiment [2], in experiment [3] and in experiment [4] was “inactive” in each case.

Consider `O=C(O)Cc1cn(-c2ccccc2)nc1-c1ccc(Cl)cc1`, for which the Potency result in experiment [1], in experiment [2], in experiment [3] and in experiment [4] was “inactive” throughout.

Turning to `NCCN1CCNCC1`, the Potency result in experiment [1], in experiment [2], in experiment [3] and in experiment [4] was “inactive” each time.

`CCCCCCCCCCn1cc[n+](CCCCCCCCCC)c1C`: the Potency is 79.8 µM (active) in experiment [1], 35.6 µM (active) in experiment [2] and 40 µM (active) in experiment [3]. Also, the Potency entry in experiment [4] is “inactive”.

Consider `COC(=O)Nc1nc2ccc(C(=O)c3cccs3)cc2[nH]1`, for which the Potency result in experiment [1], in experiment [2], in experiment [3] and in experiment [4] was “inactive” each time.

`NNS(=O)(=O)c1ccc(Oc2ccc(S(=O)(=O)NN)cc2)cc1`: the Potency result in experiment [1], in experiment [2], in experiment [3] and in experiment [4] was “inactive” throughout.

Regarding `CCCC1CCC(=O)O1` (stereo not given), the Potency result in experiment [1], in experiment [2], in experiment [3] and in experiment [4] was “inactive” each time.

With `CC(C(=O)O)c1cccc(Oc2ccccc2)c1` (stereo not given), the Potency result in experiment [1], in experiment [2], in experiment [3] and in experiment [4] was “inactive” throughout.

Regarding `Cc1cc2c(cc1S(N)(=O)=O)S(=O)(=O)CCC2`, the Potency in experiment [1] is 17.4 µM (active). The Potency entry in experiment [2], in experiment [3] and in experiment [4] was “inactive” in each case.

Consider `CC(=O)Nc1cccc(O)c1`, for which the Potency entry in experiment [1], in experiment [2], in experiment [3] and in experiment [4] was “inactive” in each case.

`COC(=O)CCS`: the Potency entry in experiment [1], in experiment [2], in experiment [3] and in experiment [4] was “inactive” throughout.

As to `COC(=O)Cc1cccc2ccccc12`, the Potency entry in experiment [1], in experiment [2], in experiment [3] and in experiment [4] was “inactive” in each case.

`COC(=O)CCCCC(=O)O`: the Potency entry in experiment [1], in experiment [2], in experiment [3] and in experiment [4] was “inactive” throughout.

As to `O=C(O)c1c(Cl)ccc(Cl)c1Cl`, the Potency entry in experiment [1], in experiment [2], in experiment [3] and in experiment [4] was “inactive” throughout.

Consider `C[C@]12CC[C@@H]3c4ccc(O)cc4CC[C@H]3[C@@H]1CC[C@@H]2O`, for which the Potency entry in experiment [1], in experiment [2], in experiment [3] and in experiment [4] was “inactive” in each case.

For `CCOC(=O)O[C@]1(C(=O)OCCl)CC[C@H]2[C@@H]3CCC4=CC(=O)C=C[C@]4(C)[C@H]3[C@@H](O)C[C@@]21C`, the Potency result in experiment [1], in experiment [2], in experiment [3] and in experiment [4] was “inactive” each time.

Turning to `O=C1OCCN1/N=C/c1ccc([N+](=O)[O-])o1`, the Potency result in experiment [1], in experiment [2], in experiment [3] and in experiment [4] was “inactive” each time.

Turning to `CC(=O)Nc1ccc(C)cc1C`, the Potency result in experiment [1], in experiment [2], in experiment [3] and in experiment [4] was “inactive” throughout.

For the compound `CC1=CC(=O)CCC1`, the Potency entry in experiment [1], in experiment [2], in experiment [3] and in experiment [4] was “inactive” in each case.

Turning to `CC(C)=CC(=O)O`, the Potency entry in experiment [1], in experiment [2], in experiment [3] and in experiment [4] was “inactive” throughout.

In the case of `OC1(c2ccc(Cl)c(C(F)(F)F)c2)CCN(CCCC(c2ccc(F)cc2)c2ccc(F)cc2)CC1`, the Potency result in experiment [1], in experiment [2], in experiment [3] and in experiment [4] was “inactive” in each case.

Take `CC(=O)Oc1cccc(O)c1`: the Potency entry in experiment [1], in experiment [2], in experiment [3] and in experiment [4] was “inactive” in each case.

Consider `Cc1ccc(S(=O)(=O)NC(=O)NN2CCCCCC2)cc1`, for which the Potency result in experiment [1], in experiment [2], in experiment [3] and in experiment [4] was “inactive” in each case.

On to `CN(C)CCC=C1c2ccccc2CCc2ccccc21`, for which the Potency entry in experiment [1], in experiment [2], in experiment [3] and in experiment [4] was “inactive” throughout.

For the compound `O=C1c2ccccc2C(=O)C1c1ccc2ccccc2n1`, the Potency result in experiment [1], in experiment [2], in experiment [3] and in experiment [4] was “inactive” in each case.

Turning to `C/C=C/C(=O)CCCC`, the Potency entry in experiment [1], in experiment [2], in experiment [3] and in experiment [4] was “inactive” each time.

Turning to `Nc1nc(F)nc2c1ncn2[C@@H]1O[C@H](CO)[C@@H](O)[C@@H]1O`, the Potency result in experiment [1], in experiment [2], in experiment [3] and in experiment [4] was “inactive” throughout.

Regarding `CS(=O)(=O)OCCCCOS(C)(=O)=O`, the Potency result in experiment [1], in experiment [2], in experiment [3] and in experiment [4] was “inactive” in each case.

With `CCN(CC)CCNC(=O)c1cc(S(C)(=O)=O)ccc1OC`, the Potency entry in experiment [1], in experiment [2], in experiment [3] and in experiment [4] was “inactive” in each case.

Regarding `Cn1c(=O)c2[nH]cnc2n(C)c1=O`, the Potency entry in experiment [1], in experiment [2], in experiment [3] and in experiment [4] was “inactive” each time.

For the compound `O=C(Oc1ccccc1)Oc1ccccc1`, the Potency entry in experiment [1], in experiment [2], in experiment [3] and in experiment [4] was “inactive” each time.

`O=C(O)c1cccc(C(=O)O)n1`: the Potency result in experiment [1], in experiment [2], in experiment [3] and in experiment [4] was “inactive” throughout.

In the case of `CCNC(=S)NCC`, the Potency result in experiment [1], in experiment [2], in experiment [3] and in experiment [4] was “inactive” each time.

`NS(=O)(=O)c1ccc(Cl)c(S(N)(=O)=O)c1`: the Potency result in experiment [1], in experiment [2], in experiment [3] and in experiment [4] was “inactive” throughout.

On to `COC(=O)OC`, for which the Potency result in experiment [1], in experiment [2], in experiment [3] and in experiment [4] was “inactive” each time.

With `CCOC(=O)C1OC1c1ccccc1` (stereo not given), the Potency entry in experiment [1], in experiment [2], in experiment [3] and in experiment [4] was “inactive” in each case.

`Cc1cc(C)c(/C=C2\C(=O)Nc3ccccc32)[nH]1`: the Potency entry in experiment [1], in experiment [2], in experiment [3] and in experiment [4] was “inactive” throughout.

Consider `O=C(O)CCCl`, for which the Potency result in experiment [1], in experiment [2], in experiment [3] and in experiment [4] was “inactive” throughout.

Regarding `Cc1ccc(C(=O)Nc2ccc(S(=O)(=O)O)c3cc(S(=O)(=O)O)cc(S(=O)(=O)O)c23)cc1NC(=O)c1cccc(NC(=O)Nc2cccc(C(=O)Nc3cc(C(=O)Nc4ccc(S(=O)(=O)O)c5cc(S(=O)(=O)O)cc(S(=O)(=O)O)c45)ccc3C)c2)c1`, the Potency entry in experiment [1], in experiment [2], in experiment [3] and in experiment [4] was “inactive” throughout.

Turning to `Nc1nnc(-c2cccc(Cl)c2Cl)c(N)n1`, the Potency result in experiment [1], in experiment [2], in experiment [3] and in experiment [4] was “inactive” each time.

For `CC(=O)O[C@H]1CC[C@@]2(C)C(=CC[C@@H]3[C@@H]2CC[C@]2(C)C(C(C)=O)=CC[C@@H]32)C1`, the Potency entry in experiment [1], in experiment [2], in experiment [3] and in experiment [4] was “inactive” throughout.

For `CC(CCc1ccccc1)NCC(O)c1ccc(O)c(C(N)=O)c1` (stereo not given), the Potency result in experiment [1], in experiment [2], in experiment [3] and in experiment [4] was “inactive” throughout.

Turning to `Nc1ccc(O)c(N)c1`, the Potency entry in experiment [1], in experiment [2], in experiment [3] and in experiment [4] was “inactive” each time.

With `CC(C)(C)c1cc(Cc2cc(C(C)(C)C)c(O)c(C(C)(C)C)c2)cc(C(C)(C)C)c1O`, the Potency entry in experiment [1], in experiment [2], in experiment [3] and in experiment [4] was “inactive” in each case.

Regarding `COc1cc(C(=O)N2CCCCCCC2)cc(OC)c1OC`, the Potency entry in experiment [1], in experiment [2], in experiment [3] and in experiment [4] was “inactive” in each case.

On to `COc1cc2ncnc(Nc3cccc(Cl)c3)c2cc1OC`, for which the activity, negative = inhibition in experiment [1] is 5.54% [at 23.6 µM]. Moreover, the activity change, negative = inhibition in experiment [2] is -0.138% [at 23.6 µM]; in experiment [3], 1.23% [at 23.8 µM]; in experiment [4] it was 1.05% [at 23.6 µM].

`C1CN(SSN2CCOCC2)CCO1`: the Potency result in experiment [1], in experiment [2], in experiment [3] and in experiment [4] was “inactive” each time.

For `O=C(O)CCNC(=O)c1ccccc1`, the Potency result in experiment [1], in experiment [2], in experiment [3] and in experiment [4] was “inactive” each time.

With `CCOc1c(N2CCOCC2)cnn(C)c1=O`, the Potency entry in experiment [1], in experiment [2], in experiment [3] and in experiment [4] was “inactive” in each case.

As for `CC1=CC[C@@H](C(C)(C)O)CC1`, the Potency entry in experiment [1], in experiment [2], in experiment [3] and in experiment [4] was “inactive” in each case.

As for `Cc1c(F)cc2c(=O)c(C(=O)O)cn3c2c1CCC3C` (stereo not given), the Potency result in experiment [1], in experiment [2], in experiment [3] and in experiment [4] was “inactive” throughout.

Take `NCC(=O)CCC(=O)O`: the Potency result in experiment [1], in experiment [2], in experiment [3] and in experiment [4] was “inactive” in each case.

On to `Cc1cc(Cc2ccc(N)c(C)c2)ccc1N`, for which the Potency entry in experiment [1], in experiment [2], in experiment [3] and in experiment [4] was “inactive” in each case.

Regarding `COS(C)(=O)=O`, the Potency result in experiment [1], in experiment [2], in experiment [3] and in experiment [4] was “inactive” throughout.

Regarding `Oc1ccc(Cc2ccccc2O)cc1`, the Potency result in experiment [1], in experiment [2], in experiment [3] and in experiment [4] was “inactive” each time.

Regarding `COC(=O)Nc1nc2ccc(C(=O)C3CC3)cc2[nH]1`, the Potency result in experiment [1], in experiment [2], in experiment [3] and in experiment [4] was “inactive” in each case.

Take `Nc1ccc2cc(S(=O)(=O)O)ccc2c1`: the Potency entry in experiment [1], in experiment [2], in experiment [3] and in experiment [4] was “inactive” each time.
